GLP1R ag – qHTS of GLP-1 Receptor Agonists | Glucagon-like peptide 1 receptor (Homo sapiens), P43220 | HEK293 GLP-1R CRE-luciferase, luminescence, 4-6 h; cells express a hypersensitive GLP-1R form | Potency, µM (top dose mostly 45.6 µM), without a hit: at the top dose activation, hits mostly activators | actives 0.007% (n = 380,000); also: % of control where 0% means no effect
Target sequence (P43220 whole entry, looked up): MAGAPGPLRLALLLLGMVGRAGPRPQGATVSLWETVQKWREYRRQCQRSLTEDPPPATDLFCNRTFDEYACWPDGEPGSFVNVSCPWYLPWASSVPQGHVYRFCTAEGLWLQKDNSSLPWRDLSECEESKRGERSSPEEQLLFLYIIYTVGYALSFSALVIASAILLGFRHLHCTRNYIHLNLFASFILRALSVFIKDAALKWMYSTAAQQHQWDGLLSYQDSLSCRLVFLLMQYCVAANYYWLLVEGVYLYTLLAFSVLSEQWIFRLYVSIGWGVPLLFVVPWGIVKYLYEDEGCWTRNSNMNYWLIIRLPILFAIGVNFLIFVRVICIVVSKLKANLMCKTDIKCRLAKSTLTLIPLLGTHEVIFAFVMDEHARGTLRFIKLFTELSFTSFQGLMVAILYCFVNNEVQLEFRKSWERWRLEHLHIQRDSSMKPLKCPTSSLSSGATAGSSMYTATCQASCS
GLP-1R inv ag – qHTS of GLP-1 Receptor Inverse Agonists (Inhibition Mode). Potency, µM (titrated, usually from 38.3 µM), inactives show top-dose activity change, negative = inhibition, hits mostly inhibitors. HEK293 GLP-1R CRE-luciferase, luminescence, 24 h; GLP-1R form is constitutively active. actives 1.6% (n = 410,000). Glucagon-like peptide 1 receptor (Homo sapiens), P43220; also: % is scaled to controls: 0 for no effect and ±100 for the full control effect; nearly all actives have a fitted effect of over 55% in size
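HEK293 cells stably co-expressing a cAMP-responsive luciferase reporter and constitutively active GLP-1R were seeded, incubated 12 h, then exposed to compounds for 24 h at 37 C. Luminescence was read 12 min after detection reagent; inverse agonists lower signal.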
HEK293 tox – qHTS of GLP-1 Receptor Inverse Agonists: Cytotox Screen; HEK293 cAMP-luciferase reporter cells, luminescence, 24 h; Potency, µM (titrated, usually from 38.3 µM), for the others: at the highest dose activity change, negative = inhibition, hits mostly inhibitors; actives 0.13% (n = 410,000);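 also: loss of luciferase light is scored as toxicity; % is scaled to controls: 0 for no effect and ±100 for the full control effect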
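Seeding density was 200 cells/uL; after overnight-length (12 h) culture, 23 nL compounds went on for 24 h at 37 °C. Readout used a luciferase detection reagent, luminescence taken after 12 min at room temperature.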
PTHR1 agonist – qHTS for PTHR1 Agonists: Primary Screen. Potency, µM (series often up to 115 µM), inactives show at the highest dose activation, actives largely listed as activators. Parathyroid hormone/parathyroid hormone-related peptide receptor (Homo sapiens), Q03431. HEK293 GP2 PTHR1 cells, GloSensor cAMP luminescence, 1 h. actives 0.075% (n = 410,000); also: nearly all actives have a fitted effect of over 55% in size
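HEK-293-derived GP2 cells expressing PTHR1 and a GloSensor cAMP reporter, 3,000/well, plated overnight, given luciferin plus IBMX (each 0.5 mM as added) for 1 h at 37 °C, then compound for 1 h at 37 °C. Luminescence was read after 15 min at room temperature.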
An asterisk follows results filed as active; i = inactive; ? = inconclusive; / = not tested or not shown; [ ] = another dose, or the depositor's remark. Compounds with a hit are over-represented: about 1.7% of the library has one in this group of screens. Calls follow the shape of the dose curve; as a rule, active = well fitted curve in the direction sought with a large enough effect; inconclusive = small, poorly fitted or top-dose-only effect, or another doubt; inactive = no such curve, though single readings can be large; an effect the other way counts as inactive or inconclusive. Potency is read from the fitted curve at half-maximal effect.

SMILES	GLP1R ag	GLP-1R inv ag	HEK293 tox	PTHR1 agonist
CCCN(CCC)C(=O)Cc1coc2ccc3ccccc3c12	0.8%	8.91µM*	-9.1%	i
COC(=O)C1CCN(C(=O)COc2ccc(N(C)S(=O)(=O)c3ccc(C)cc3)cc2)CC1	-8.1%	11.7%	-0.5%	i
Cc1ccc(NC(=O)C(NC2CCCc3ccccc32)c2ccccc2)cc1Cl (stereo not given)	0.4%	?	11.2%	-10.7%
O=C(Nc1ccccc1Cl)NN1CCCCCC1	26.6%	2µM*	1.3%	-5.9%
Cc1ccc(C(=O)Cn2c(=N)n(CCN3CCOCC3)c3ccccc32)cc1	5.0%	?	2.51µM*	-8.8%
CCOC(=O)c1[nH]c2ccc(C)cc2c1NC(=O)CN1CCCCC1	3.9%	?	-12.4%	16.9%[57.5 µM]
COc1cccc(NC(=O)CSc2nc(=O)n(Cc3cccnc3)c3c2CCC3)c1	/	3.4%	-6.8%	i
CSCC[C@H](NC(=O)[C@@H](Cc1ccc(O[S+](=O)([O-])O)cc1)NC(=O)[C@H](N)CC(=O)O)C(=O)NCC(=O)N[C@@H](Cc1c[nH]c2ccccc12)C(=O)N[C@H](CCSC)C(=O)N[C@H](CC(=O)O)C(=O)N[C@@H](Cc1ccccc1)C(N)=O	-0.1%	/	/	/
CN1CCN(CCc2nc3cc(NC(=O)COc4ccc(Cl)cc4)ccc3n2C)CC1	3.6%	10µM*	-24.8%	i
CNC(=O)C1CCC(Cn2c(=O)c3sccc3n(CC(=O)Nc3ccccc3)c2=O)CC1 (stereo not given)	/	8.9%	-4.5%	-10.7%
Cc1nn(-c2ccc(F)cc2)c(Cl)c1C(=O)OC(C)C(=O)N(C)C1CCCCC1 (stereo not given)	-5.2%	5.01µM*	-6.9%	-7.9%
Cc1cc(N2CCCC2)nc2ccc(NC(=S)NCCCN3CCC(C)CC3)cc12	-2.3%	5.01µM*	?	i
Cc1cccc(NCc2ccccc2OCc2ccccc2F)c1	-1.2%	10µM*	17.7%	-42.0%
CCCCNC(=O)c1cccc(S(=O)(=O)N2CC3(C)CC2CC(C)(C)C3)c1 (stereo not given)	9.3%	10µM*	2.1%	-19.7%
Cc1ccc(-c2noc(CN(C(=O)CCCCCN3C(=O)c4ccccc4C3=O)C(C)C)n2)cc1	3.4%	6.31µM*	-7.0%	-74.3%[57.5 µM]
CNC(=O)c1ccc2c(c1)N=C(C)c1cc(C)ccc1S2	0.5%	?	-24.7%	-10.7%
O=C(CN(c1ccc(Cl)cc1)S(=O)(=O)c1ccccc1)N/N=C/c1ccco1	-9.7%	?	-2.0%	-3.7%[57.5 µM]
COc1ccccc1N1CCN(C(=O)c2cnc(N3CCCCC3)c3ccccc23)CC1	/	3.55µM*	?	-13.1%
CN1CCN(CCOC2Cc3ccccc3Sc3ccc(Cl)cc32)CC1 (stereo not given)	-25.2%	8.91µM*	?	?
COc1ccccc1CNC(=O)C12CC3CC(CC(C3)C1)C2	3.7%	11.2µM*	-16.2%	i
CC(=O)C[C@H]1[C@H](O[C@H]2[C@H](OC(C)C(=O)N[C@@H](C)C(=O)N[C@H](CCC(=O)N[C@@H](CCCCN)C(=O)N[C@H](C)C(=O)O)C(N)=O)[C@@H](NC(=O)O)C(O)O[C@@H]2CO)O[C@H](CO)[C@@H](O)[C@@H]1O (stereo not given in full)	16.2%	/	/	/
Cc1ccc(NC(=O)c2ccc(OCC3CCCO3)cc2)nc1 (stereo not given)	-16.9%	?	-4.8%	-33.2%
O=C(OC1CCCCC1)c1ccc(NC(=O)C2CCCCC2)cc1	6.7%	2.51µM*	-16.3%	-14.7%
COc1ccc(NC(=O)c2ccc3nc(CCc4ccccc4)oc3c2)cc1	/	20.6%	-1.3%	-4.2%
CC(C)OCCCn1c(=O)c2ccccc2n2c(-c3cc(Cl)ccc3O)nnc12	/	-17.1%	-5.8%	-15.9%
SMILES	GLP1R ag	GLP-1R inv ag	HEK293 tox	PTHR1 agonist
CC(C)c1ccc2c(c1)CCC1C(C)(CN)CCCC21C (stereo not given)	1.4%	5.62µM*	?	i
Cc1ccc(C)n1-n1cnc2sc3c(c2c1=O)CCCCC3	2.9%	?	78.1%	8.7%[57.5 µM]
Cc1cccc(CN2CCc3c([nH]c4ccccc34)C2CC(C)C)n1 (stereo not given)	1.8%	11.2µM*	1.1%	-16.9%
CCOC(=O)c1ccc(NC(=O)CC2C(=O)N(c3ccc(F)cc3)C(=O)N2Cc2cccnc2)cc1 (stereo not given)	/	-16.8%	-3.2%	-1.8%
CC1=CC(C)(C)n2c(O)c(N=NC(N)=S)c3cccc1c32	0.9%	4.47µM*	?	-6.4%
COc1cc(OC)cc(C(=O)Oc2c(CN3CCOCC3)cc(Cl)c3cccnc23)c1	-0.3%	10µM*	?	i
Cc1c(C)n(Cc2ccc(F)cc2)c2ccc(C(=O)Nc3ccc(Cl)cc3)cc12	/	?	?	-12.0%
COc1ccc(NC(=O)Cn2cnc3sc(C)c(S(=O)(=O)N4CCN(C)CC4)c3c2=O)cc1Cl	-2.1%	-9.5%	-0.3%	-40.5%
CCOC(=O)c1cc(-c2ccccc2)n(-c2cccc(C(=O)Nc3cccc(SC)c3)c2)c1C	/	3.55µM*	-5.6%	-36.9%
CCc1cccc(NC(=O)C2CCCN(S(=O)(=O)c3cccs3)C2)c1 (stereo not given)	18.2%	10µM*	-12.0%	-15.0%
Cc1cc(-c2nnc(SCC(=O)Nc3ccccc3C(F)(F)F)o2)c(C)n1-c1ccccc1	-21.7%	0.891µM*	-5.2%	-4.1%
O=C(NCC12CC3CC(CC(C3)C1)C2)c1nn2c(c1Cl)NC(c1ccco1)CC2C(F)(F)F (stereo not given)	-9.1%	3.98µM*	-1.2%	i
COCCN1CCC(CNCc2cn[nH]c2-c2ccc(C)c(C)c2)C1 (stereo not given)	16.1%	?	-17.5%	-22.8%
COc1ccc(-c2nc(SCC(=O)Nc3cccc(C(C)=O)c3)n[nH]2)cc1	/	10.8%	-14.2%	i
Cc1cc(C)c(C)c(S(=O)(=O)N2CCC(C(=O)N3CCCC3)CC2)c1C	-7.8%	-16.8%	2.7%	23.0%
COc1cccc(F)c1C(C[N+](=O)[O-])c1c(N)n(C)c(=O)n(C)c1=O (stereo not given)	-5.7%	3.16µM*	?	-12.2%
Cn1cnc2c(=O)oc3ccc(S(=O)(=O)N4CCN(c5cccc(Cl)c5)CC4)cc3c21	/	6.7%	?	i
CC(C)C[C@H](NC(=O)c1[nH]cnc1C(=O)N[C@@H](Cc1ccccc1)C(=O)OC(C)(C)C)C(=O)OCc1ccccc1	6.0%	?	-5.1%	-35.1%
Cc1ccc(C(=O)Nc2nnc(SCc3cc(=O)c4c(C)ccc(C)c4[nH]3)s2)cc1	/	38.8%	3.4%	-56.6%
CCOC(=O)c1c(-c2ccccc2)oc2ccc(NS(=O)(=O)c3cc(C)c(C)cc3C)cc12	/	4.47µM*	8.2%	i
CCCCN(CC)C(=O)c1nn(C)c2c1CSc1ccccc1-2	/	-20.6%	-2.5%	-25.8%
CCCCCOc1ccc(Br)cc1/C(C)=N/NC1=NCCN1	0.9%	2.24µM*	?	-6.1%[57.5 µM]
CCOc1ccc(CCN2C(=S)N([C@@H](CC(C)C)CN3CCCC3CN3C(=S)NC[C@@H]3Cc3ccc(O)cc3)C[C@@H]2CC(C)C)cc1 (stereo not given in full)	8.7%	10µM*	-4.5%	i
O=C(CCCc1ccccc1)NC1CC(=O)N(c2ccc(Cl)cc2)C1 (stereo not given)	/	-10.1%	1.0%	i
C=CCc1cc(OC)ccc1OCCOCCN1CCc2ccccc2C1	18.1%	10µM*	3.0%	i
CCCOc1ccc(CCc2n[nH]c(=S)n2-c2ccccc2)cc1	13.6%	-16.4%	?	-13.5%
Cc1ccc(NC(=O)c2sc3nc(C)nc(N4CCN(c5ccccn5)CC4)c3c2C)c(C)c1	-0.8%	11.2µM*	-25.3%	-14.4%
Cc1ccc(C2NC(c3ccc(C)cc3)C([N+](=O)[O-])C(C)(C)C2[N+](=O)[O-])cc1 (stereo not given)	0.8%	?	44.6%	i
